Biological target: Beta Lactamase (Pseudomonas aeruginosa) (UniProt Q932Y6)
Experiment: Late stage assay provider results from the probe development efforts to identify selective inhibitors of VIM-2 metallo-beta-lactamase: VIM-2-transformed E. coli growth inhibition in the presence of imipenem (synergy).
Assay type: functional; call rule not given here

O=c1[nH]c2c(s1)[C@H](c1cccnc1)[C@H]1C3CC[C@@H](C3)[C@H]1S2
MIC: > 100 µM (active)

Source: ChEMBL document CHEMBL1201862, “PubChem BioAssay data set” (2004)
